± gives the standard deviation.
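Also: 1 nM active piRISC with 0.1 nM target library at 33 °C single turnover.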

This assay has as its system MILI (PIWIL2) piRISC loaded with L1MC piRNA (26 nt). Put plainly: pre-steady-state target cleavage rate (min^-1); guide: L1MC piRNA 5'p-UAACUAAAUACUAUGCAAGCUGUAGG; MIWI and MILI are mouse PIWI proteins and EfPiwi is from a freshwater sponge; tags in brackets are library labels; higher = faster piRNA-guided slicing of the target. The settings on record: auxiliary factor: 500 nM mouse GTSF1. An outline of the steps: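 For Cleave-'n-Seq, a transcribed, DNA-blocked target RNA library […] met 1 nM active affinity-purified piRISC with one synthetic guide at 33 °C for 0–8 or 0–960 min in HEPES–potassium acetate buffer, with or without 500 nM GTSF1 partner protein. Uncleaved targets were sequenced and normalised to depth and weakly complementary targets, with three trials pooled and k3 capped at 0.0001 min^-1. A burst-and-steady-state fit supplied the pre-steady-state cleavage rate.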
Regarding UCCUCCUACAGCAUGCAUAGUUUUUAGUUA, the “pre-steady-state target cleavage rate” value worked out at 0.0554 ± 0.01. As for UCCUGCUGACAGCUUGCAUAGUAUUUAGUUA, the “pre-steady-state target cleavage rate” value was determined as 0.327 ± 0.025. The same measure for UCCUGGUACAGCUUGUAUAGUAUUUAGUUA: 0.242 ± 0.017. Then UCCUCCUACAGCUUGCAUAGUCUUUAGUUA, with 0.198 ± 0.023. The same measure for UCCUGGAUGAGCUUAGCAUAGUAUUUAGUUA: 0.217 ± 0.016. Take UCCUCGUACUGCUUGCAUAGUAUUUAGUUA: the “pre-steady-state target cleavage rate” value is 0.264 ± 0.0097. The same measure for UCCUGGUACAGCUAGGAUAGUAUUUAGUUA: 0.191 ± 0.026; for UCCUGGAUCAGUUUGCAUAGUAUUUAGUUA: 0.24 ± 0.02; for UCCUCCUACAGCUUGCAAAGUAUAUAGUUA: 0.115 ± 0.015.

With UCCUGCUACAGCUUAGCAUAGUAUUUAGUUA, the “pre-steady-state target cleavage rate” value was determined as 0.276 ± 0.014. The same measure for UCCUGGUACAGCUUGCUUAGUAUAUAGUUA: 0.197 ± 0.045; for UCCUGGUACAGCUUGCAUAGUAUUUAGUGA: 0.129 ± 0.021; for UCCUGCUACAGCUUGCAUAGUAUAUUAGUUA: 0.389 ± 0.042. The same measure for UCCUCCUACACCUUGCAAAGUAUUUAGUUA: 0.118 ± 0.015; for UCCUGGAUCAGCUAGCAUACUAUUUAGUUA: 0.0859 ± 0.012. Then UCCUGGUACAGCAUGCAUAGUAUUUAGUUA, with 0.268 ± 0.02; and UCCUGGAUGAGACUUGCAUAGUAUUUAGUUA, with 0.186 ± 0.021; and UCCUGGUUCAGCUUGCAUUGUAUUUAGUUA, with 0.191 ± 0.023. UCCUGGUACAGCUUGACAUAGUAUUUAGUUA: the “pre-steady-state target cleavage rate” value turned out to be 0.231 ± 0.025. The same measure for UCCUGGAUGAGUUGCAUAGUAUUUAGUUA: 0.108 ± 0.013; for UCCUCCUAGAGCUUGCAUAGUAAUUAGUUA: 0.264 ± 0.029; for UCCUGCUACAGCUAGCAUAGUAAUUAGUUA: 0.284 ± 0.026. The same measure for UCCUGGAUCUGCUAGCAUAGUAUUUAGUUA: 0.168 ± 0.014; for UCCUGGUACUGCUUGCAAAGUAUUUAGUUA: 0.0806 ± 0.01.

The values above are taken from the supplement of paper PMC10338343.
